{"source": "PubChem BioAssay (EPA / NIEHS)", "key": {"[1]": {"test": "IUF_NPC2c_oligodendrocyte_migration_120hr: Leibniz Research Institute for Environmental Medicine (IUF) 120-hour Neural Progenitor Cell Migration Assay for Oligodendrocyte Migration (NPC2c) (AID 2284297);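 note: O4-positive oligodendrocyte migration distance divided by radial glia migration distance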", "outline": "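Primary hNPC spheres migrating on extracellular matrix, exposed five days to a 7-point dilution series with solvent control. Oligodendrocyte migration was scored by high-content imaging of O4 immunostaining and expressed relative to radial glia distance.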"}, "[2]": {"test": "IUF_NPC2a_radial_glia_migration_120hr: Leibniz Research Institute for Environmental Medicine (IUF) 120-hour Neural Progenitor Cell Migration Assay for Radial Glia Migration (NPC2a) (AID 2284298)", "outline": "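In this multiplexed test, fetal hNPC spheres migrate radially on poly-D-lysine/laminin in N2 medium (37C, 5% CO2, pH 7.2-7.6) under continuous compound exposure over five days. Migration is scored at 120 h from automated Hoechst nuclear imaging.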"}, "[3]": {"test": "IUF_NPC2a_radial_glia_migration_72hr: Leibniz Research Institute for Environmental Medicine (IUF) 72-hour Neural Progenitor Cell Migration Assay for Radial Glia Migration (NPC2a) (AID 2284299)", "outline": "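Single 0.3 mm neurospheres were plated per well in N2 differentiation medium and exposed from the start of differentiation. After 72 hours, brightfield images were taken and radial glia migration from the sphere core edge was measured manually in four directions, averaged per well.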"}, "[4]": {"test": "IUF_NPC2b_neuronal_migration_120hr: Leibniz Research Institute for Environmental Medicine (IUF) 120-hour Neural Progenitor Cell Migration Assay for Neuron Migration (NPC2b) (AID 2284300)", "outline": "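Neurons identified by TUBB3 immunostaining and Hoechst nuclei; migration distance measured automatically on fixed wells at 120 h, normalized to glia migration. Exposure spanned five days of differentiation in N2 medium, seven test concentrations.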"}, "[5]": {"test": "IUF_NPC3_neuronal_differentiation_120hr: Leibniz Research Institute for Environmental Medicine (IUF) 120-hour Neuronal Differentiation Assay (NPC3) (AID 2284301)", "outline": "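Neuronal differentiation of primary human neural progenitors measured by high-content imaging: percent TUBB3+ of Hoechst+ nuclei within migrated area at 120 h, seven-point serial dilution plus solvent control, gain or loss relative to DMSO.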"}, "[6]": {"test": "IUF_NPC4_neurite_length_120hr: Leibniz Research Institute for Environmental Medicine (IUF) 120-hour Neuronal Morphology Assay for Neurite Length (NPC4) (AID 2284302)", "outline": "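Neurons from differentiating human fetal neural progenitor spheres are scored for average neurite length after five days of compound exposure. Fitting uses DMSO as negative control.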"}, "[7]": {"read-out": "Macrophage colony-stimulating factor (MCSF), CSF1 (gene 1435)", "test": "BSK_IMphg_MCSF: BioMAP Diversity Plus: IMphg Assay for Macrophage colony-stimulating factor (MCSF) Biomarker Activity (AID 2284293)", "conditions": "primary human endothelial cells with macrophages", "outline": "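M-CSF was measured by ELISA in human venular endothelial cell/macrophage co-cultures dosed for 24 hours. Sulforhodamine B staining of parallel cultures assessed cytotoxicity; data fitted against DMSO baseline.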"}, "[8]": {"read-out": "Interleukin-10 (IL10), IL10 (gene 3586)", "test": "BSK_IMphg_IL10: BioMAP Diversity Plus: IMphg Assay for Interleukin-10 (IL10) Biomarker Activity (AID 2284294)", "conditions": "primary human endothelial cells with macrophages", "outline": "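IL-10 read by ELISA after 24 h chemical exposure of primary human venular endothelial cell/macrophage cocultures, with DMSO as baseline. Parallel SRB staining (560 nm) gauged overt cytotoxicity.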"}, "[9]": {"test": "BSK_IMphg_SRB.Mphg: Macrophage Viability Assessment in the BioMAP Diversity Plus: IMphg Assay (AID 2284295)", "conditions": "primary human endothelial cells with macrophages", "outline": "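Cytotoxicity read-out: parallel cultures fixed with 10% TCA, stained with 0.1% sulforhodamine B, read at 560 nm. System combines venular endothelium and macrophages; sampled 24 h post-dosing, fitted positively relative to DMSO control.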"}, "[10]": {"read-out": "Thrombomodulin, THBD (gene 7056)", "test": "BSK_LPS_Thrombomodulin: BioMAP Diversity Plus: LPS Assay for Thrombomodulin Biomarker Activity (AID 2284296)", "conditions": "primary human HUVEC with PBMC", "outline": "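Thrombomodulin on the surface of LPS-activated endothelial/PBMC co-cultures was quantified by ELISA at 24 hours post-dosing, with DMSO as baseline. Parallel SRB total-protein staining flagged overt cytotoxicity.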"}}, "note": "Values joined by “and” are separate entries in the source; they are usually repeats but may differ in a detail not shown here. Identical values can stand only once. Active and inactive are the calls of the source. Rule for the calls: active = hit-call score of the fitted dose curve at least 0.9, where 1 is the maximum; inactive = score below 0.9."}
{"compound": "O=P(OC(CCl)CCl)(OC(CCl)CCl)OC(CCl)CCl", "values": [{"measurement": "outcome", "setting": "[1]", "value": "inactive"}, {"measurement": "AC50", "setting": "[2]", "value": "5.38 µM (active)"}, {"measurement": "outcome", "setting": "[3]", "value": "inactive"}, {"measurement": "outcome", "setting": "[4]", "value": "inactive"}, {"measurement": "outcome", "setting": "[5]", "value": "inactive"}, {"measurement": "outcome", "setting": "[6]", "value": "inactive"}]}
{"compound": "Cn1cnc([N+](=O)[O-])c1Sc1ncnc2nc[nH]c12", "values": [{"measurement": "AC50", "setting": "[7]", "value": "14.7 µM (active) and 8.87 µM (active)"}, {"measurement": "AC50", "setting": "[8]", "value": "12.6 µM (active)"}, {"measurement": "outcome", "setting": "[9]", "value": "inactive"}, {"measurement": "outcome", "setting": "[10]", "value": "inactive"}]}
